This is an account of results in PubChem BioAssay (NCI).

What all share (experiment): NCI-60 one-dose screen, 48 h (100 = growth as untreated, 0 = no growth, -100 = all killed)
Details in all cases: 10 µM unless noted

Experiment [1] deals with SK-MEL-2 melanoma.
Experiment [2] deals with EKVX NSCLC.
Experiment [3] has as its system SN12C renal.
The subject of experiment [4] is UO-31 renal.
Experiment [5] relates to TK-10 renal.
The subject of experiment [6] is ACHN renal.
The subject of experiment [7] is CAKI-1 renal.
Experiment [8] has as its system CCRF-CEM leukemia.
In experiment [9] the test system is MOLT-4 leukemia.
Experiment [10] deals with SR leukemia.
For experiment [11], the system named is RPMI-8226 leukemia.
Experiment [12] relates to OVCAR-8 ovarian.
Experiment [13] concerns OVCAR-5 ovarian.
The subject of experiment [14] is SK-OV-3 ovarian.
Experiment [15] concerns IGROV1 ovarian.
The test system of experiment [16] is OVCAR-3 ovarian.
For experiment [17], the system named is HS 578T breast.
The subject of experiment [18] is NCI/ADR-RES ovarian.
Experiment [19] concerns OVCAR-4 ovarian.

Structures are written as SMILES. This is part of a sample that, as a whole, favours compounds with a hit. Of some 83,000 tested, about 20% had one in any assay.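 Method: cells in 96-well plates; compound added at one concentration; 48 h incubation; percent growth measured; values under 10 scored active.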 Values without a mark were called inactive. Activity calls are given as the source filed them.

Turning to `CC1=CC(c2ccco2)=C2C(N)=NNC2N1` (centres undefined), the growth in [1] was 108%; in [2] it was 96.9%; in experiment [3], 89.9%; in experiment [4] it was 80.9%; in [5], 111%; in experiment [6], 90.8%. In addition, the growth in [7] was 82.6%; in experiment [8] it was 101%; in [9], 103%; in [10] it was 94.2%; in experiment [11], 106%; in experiment [12], 97.7%. Besides, the growth was 87.7% in experiment [13]; 101% in experiment [14]; 86.9% in experiment [15]; 104% in experiment [16]; 105% in experiment [17]; 98.9% in experiment [18].
For the compound `Cc1ccc(NC(=O)Cn2c(Br)nc3c2c(=O)n(C)c(=O)n3C)cc1`, the growth was 84.9% in [1]; 55.5% in [2]; -30% (active) in [3]; 14.1% in experiment [4]; 9.94% (active) in experiment [5]; -66.6% (active) in experiment [6]. The growth is 53% in [7]; 40.7% in experiment [8]; 58.8% in experiment [9]; 12% in experiment [10]; 38.5% in experiment [11]; 28.4% in experiment [12]. Besides, the growth was 27.9% in [13]; -44.9% (active) in experiment [19]; 5.9% (active) in experiment [14]; 33.1% in [15]; -19.8% (active) in [16]; 8.55% (active) in experiment [17]. Also, in [18], the growth was 4.04% (active).
`COc1ccc2c(c1)c(/C(O)=C1\COC(=O)C1=O)cn2Cc1ccc(F)cc1`: the growth in experiment [1] is 85.5%; in experiment [2], 106%; in experiment [3] it was 92.9%; in experiment [4], 72.9%; in [5] it was 119%; in [6], 103%. Besides, the growth in experiment [7] was 125%; in experiment [8], 76.7%; in [9] it was 112%; in [10] it was 136%; in experiment [11], 72.1%; in experiment [12], 111%. Further, the growth was 98% in [13]; 97.1% in experiment [19]; 110% in experiment [14]; 44% in experiment [15]; 107% in experiment [16]; 109% in experiment [17]. Also, the growth in experiment [18] was 107%.
In the case of `O=C(CSc1nnc(-c2cc(-c3ccccc3)nc3ccccc23)n1-c1ccccc1)Nc1ccc(C(=O)/C=C/c2ccc(Cl)cc2)cc1`, the growth in experiment [1] is 112%; in experiment [2], 88.5%; in experiment [3], 85.1%; in experiment [4], 84.4%; in experiment [5] it was 110%; in [6], 87.1%. Besides, the growth in [7] was 81.5%; in [8], 72.2%; in [9], 68.6%; in [10], 80.2%; in experiment [11] it was 66.6%; in [12], 93.1%. For the same compound, the growth in experiment [13] was 90.1%; in [19] it was 91.6%; in experiment [14], 94.2%; in experiment [15], 108%; in [16] it was 97.2%; in experiment [17], 89.1%. Further, the growth in [18] is 95.3%.
Regarding `Cc1ccc(-c2csc(N(C(=O)N3CCN(c4cc5c(cc4F)c(=O)c(C(=O)O)cn5C4CC4)CC3)c3ccccc3)n2)cc1`, the growth in [1] was -4.42% (active); in experiment [2] it was 20.9%; in [3], 9.07% (active); in experiment [4] it was 7.46% (active); in experiment [5] it was 20.6%; in experiment [6], 5.63% (active). The growth in [7] is 2.42% (active); in [8] it was 21%; in experiment [9], 16.6%; in experiment [10], 20.2%; in [11], 17.6%; in experiment [12], 15.6%. The growth in experiment [13] is 13.2%; in experiment [19], 28.4%; in [14] it was 28.2%; in experiment [15] it was 12.5%; in experiment [16] it was 7.88% (active); in experiment [17], 33.5%. Further, the growth in experiment [18] is 6.88% (active).
On to `N#Cc1c(-c2ccccc2)nc(SCc2nnc(-c3ccc(Cl)cc3)o2)[nH]c1=O`, for which the growth in [1] was 80.4%; in experiment [2], 95.5%; in experiment [3] it was 97.6%; in experiment [4], 74.6%; in experiment [5] it was 90.6%; in experiment [6] it was 109%. In addition, the growth in experiment [7] was 93.6%; in experiment [8] it was 85.5%; in [9] it was 79.9%; in experiment [10], 105%; in [11] it was 95.6%; in experiment [12] it was 93.6%. In addition, the growth in [13] is 114%; in experiment [19], 106%; in experiment [14], 55.4%; in [15], 103%; in experiment [16], 103%; in [17], 93.8%. In addition, in experiment [18], the growth is 93.3%.
As for `COC(=O)CC[C@@H]1O[C@@H](c2ccc(F)cc2)[C@@H](O)[C@H]1O`, the growth is 109% in [1]; 104% in experiment [2]; 109% in [3]; 94% in experiment [4]; 101% in [5]; 101% in experiment [6]. In addition, the growth in [7] is 96.8%; in experiment [8] it was 107%; in experiment [10], 96.6%; in [11], 101%; in experiment [12] it was 112%; in [13], 90.2%. Besides, the growth is 115% in experiment [19]; 101% in experiment [14]; 113% in experiment [15]; 104% in experiment [16]; 94.1% in [17]; 104% in experiment [18].
Consider `C=CC(=O)Nc1ccc(Nc2nccc(-c3ccc(N4CCCC4)c(C#N)c3)n2)cc1`, for which the growth in experiment [1] was -0.218% (active); in experiment [2], 66.6%; in experiment [3], 41.4%; in experiment [4] it was 21%; in experiment [5], 26.1%; in experiment [6] it was 19.6%. The growth in [7] is 18.7%; in experiment [8] it was 16.7%; in experiment [9], -8.84% (active); in experiment [10] it was -3.35% (active); in experiment [11] it was -10.3% (active); in experiment [12], 65.9%. Besides, the growth in experiment [13] is 73.4%; in experiment [14], 8.26% (active); in [15] it was 35.9%; in [16], 14.1%; in experiment [17], -5% (active); in experiment [18] it was 57.2%.
